We go through twelve compounds from the supplement of paper PMC9177965.

Molecules are shown by their SMILES.

This assay concerns HT29 RNF43 G659fs (RNF43 659mut, CRISPR-edited). Nature of the assay: cell viability activity relative to DMSO (negative = inhibition); higher = more viable cells (less growth inhibition). The note with it: 5 µM; 96 h. As to the method:
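Broad Repurposing Library primary screen at a single dose of 5 uM. HT29 sg-Ctrl and HT29 RNF43 G659fs CRISPR-edited isogenic cells were seeded at 2500 cells/well in 384-well plates in duplicate and treated for 96 h. Viability was read by CellTiter-Glo and reported as % activity relative to DMSO, with MG132 as the positive control (negative = growth inhibition).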
As for `C[C@@H]1CC[C@@]2(NC1)O[C@H]1C[C@H]3[C@@H]4CC=C5C[C@@H](O[C@@H]6O[C@H](CO)[C@@H](O[C@@H]7O[C@@H](C)[C@H](O)[C@@H](O)[C@H]7O)[C@H](O)[C@H]6O[C@@H]6O[C@@H](C)[C@H](O)[C@@H](O)[C@H]6O)CC[C@]5(C)[C@H]4CC[C@]3(C)[C@H]1[C@@H]2C`, the cell viability activity was -94%.

Regarding `COc1cc2c(Oc3ccc(NC(=O)C4(C(=O)Nc5ccc(F)cc5)CC4)cc3F)ccnc2cc1OCCCN1CCOCC1`, the cell viability activity was -92.2%.

Regarding `O=C(NC1CCNCC1)c1n[nH]cc1NC(=O)c1c(Cl)cccc1Cl`, the cell viability activity is -82.8%.

For `FC(F)(F)Oc1ccc2nc(-c3ccc(OCCOCCOc4ccc(-c5nc6ccc(OC(F)(F)F)cc6[nH]5)nc4)cn3)[nH]c2c1`, the cell viability activity is -37.9%.

For the compound `CCN(CC)c1ccc(C(=C2C=CC(=[N+](CC)CC)C=C2)c2ccccc2)cc1`, the cell viability activity was -97.7%.

As for `COc1cc2c(cc1-c1c(C)noc1C)ncc1[nH]c(=O)n([C@H](C)c3ccccn3)c12`, the cell viability activity is -60.5%.

As to `COc1c(C)c2c(c(O)c1C/C=C(\C)CCC(=O)O)C(=O)OC2`, the cell viability activity was -22.3%.

With `O=C(CCCCCN1C(=O)c2cccc3cccc(c23)C1=O)NO`, the cell viability activity is -79.1%.

Turning to `Cc1cc(Nc2nc(N[C@@H](C)c3ncc(F)cn3)ncc2Cl)[nH]n1`, the cell viability activity is -32.8%.

Take `Cc1cc(Nc2cc(N3CCN(C)CC3)nc(/C=C/c3ccccc3)n2)n[nH]1`: the cell viability activity was -74.6%.

Regarding `NS(=O)(=O)OC[C@@H]1C[C@@H](n2ccc3c(N[C@H]4CCc5ccccc54)ncnc32)C[C@@H]1O`, the cell viability activity is -78%.

Regarding `C[C@H]1O[C@@H](O[C@H]2[C@@H](O)C[C@H](O[C@H]3[C@@H](O)C[C@H](O[C@H]4CC[C@@]5(C)[C@H](CC[C@@H]6[C@@H]5C[C@@H](O)[C@]5(C)[C@@H](C7=CC(=O)OC7)CC[C@]65O)C4)O[C@@H]3C)O[C@@H]2C)C[C@H](O)[C@@H]1O`, the cell viability activity was -89.3%.
